We go through 30 compounds from the supplement of paper PMC10498489.

Molecules are shown by their SMILES. The campaign covered roughly 2,300 compounds. About 330 (14%) showed activity. A selection follows. Unmarked numbers belong to inactive results.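 How the source made its calls: active = median modified Z-score above 1.96; inactive = 1.96 or below.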

The test system of the assay is HepG2 Srxn1-GFP reporter cells (+30 nM CDDO-Me). Nature of the assay: Srxn1-GFP intensity median modified Z-score relative to plate median; higher = stronger NRF2 / oxidative stress reporter activation, active = hit call of the paper. The note with it: 10 µM; exposure time: 24h. In outline:
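HepG2 Srxn1-GFP BAC reporter cells were seeded at 20,000 per well in 96-well plates and co-exposed for 24 h to compound at 10 μM and an NRF2 activator at 30 nM, with DMSO at ≤0.1%, in three replicate plates. Cells were fixed with formaldehyde, stained with Hoechst and imaged by confocal microscopy, and cytoplasmic GFP was measured per cell, with images holding under 100 cells discarded. The reported value is the median over replicates of each plate's modified Z-score of GFP intensity. For this score, scaling used 1.4826 × median absolute deviation.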
As for `O=C(O)c1ccc(S(=O)(=O)N(Cl)Cl)cc1` [euspeclibcmpd144], the “Srxn1-GFP intensity median modified Z-score” value was -0.332.
As to `Nc1ccc(S(=O)(=O)N=c2ccc(Cl)n[nH]2)cc1` [euspeclibcmpd398], the “Srxn1-GFP intensity median modified Z-score” value was -0.684.
Next, `O=C(/C=C/C(=O)Oc1ccccc1C(=O)O)Oc1ccccc1C(=O)O` [euspeclibcmpd1772]: -0.354.
For `CC12CCC(=O)CC1=CCC1C2[C@@H](O)CC2(C)C1CC[C@]2(O)C(=O)COP(=O)(O)O` (stereo not given in full) [euspeclibcmpd153], the “Srxn1-GFP intensity median modified Z-score” value was -0.722.
Next, `C=C(CC)C(=O)c1ccc(OCC(=O)O)c(Cl)c1Cl` [euspeclibcmpd119]: 14 (active); `O=C1OC2(c3ccc(O)cc3Oc3cc(O)ccc32)c2ccccc21` [euspeclibcmpd769]: 2.16 (active).
As to `CCOc1ccc(C(=O)c2ccc(O)c(O)c2O)cc1` [euspeclibcmpd1369], the “Srxn1-GFP intensity median modified Z-score” value is 0.486.
Next, `O=C(Nc1cc(Cl)cc(Cl)c1O)c1c(O)c(Cl)cc(Cl)c1Cl` [euspeclibcmpd2236]: 4.91 (active); `N#C[C@@H]1C[C@@H]2C[C@@H]2N1C(=O)C(N)C12CC3CC(CC(O)(C3)C1)C2` (stereo not given in full) [euspeclibcmpd1283]: -0.27; `O=C(Nc1ccc([N+](=O)[O-])cc1Cl)c1cc(Cl)ccc1O` [euspeclibcmpd562]: 2.35 (active).
Next, `O=C(O)CCCN1C(=O)c2cccc3cccc(c23)C1=O` [euspeclibcmpd1803]: -0.0255.
Next, `CO[C@@]1(NC(O)=c2sc(=C(C(N)=O)C(=O)O)s2)C(=O)N2C(C(=O)O)=C(CSc3nnnn3C)CSC21` (stereo not given in full) [euspeclibcmpd474]: -0.0789; `C[C@]12CCC3c4ccc(O)cc4CCC3C1CC[C@@H]2O` (stereo not given in full) [euspeclibcmpd115]: -0.23; `COc1ccc(CC(N)C(=O)N[C@@H]2[C@@H](CO)OC(n3cnc4c(N(C)C)ncnc43)[C@@H]2O)cc1` (stereo partly drawn) [euspeclibcmpd2118]: 2.51 (active).
As for `COc1ccc(-c2coc3c4c(c(CC=C(C)C)c(OC)c3c2=O)OC(C)(C)C=C4)cc1OC` [euspeclibcmpd2197], the “Srxn1-GFP intensity median modified Z-score” value was -0.274.
For the compound `O=c1c(-c2cc(O)c(O)c(O)c2)coc2cc(O)c(O)c(O)c12` [euspeclibcmpd1958], the “Srxn1-GFP intensity median modified Z-score” value is -0.398.
Next, `CC(=O)OCC(=O)C1CCC2C3CC=C4C[C@@H](O)CC[C@]4(C)C3CC[C@]12C` (stereo not given in full) [euspeclibcmpd1443]: 0.217; `CC(C)CCCC(C)C1CCC2C3CC[C@H]4C[C@@H](O)CC[C@]4(C)C3CC[C@]12C` (stereo not given in full) [euspeclibcmpd2135]: 0.00623.
Turning to `COC(C)(C)CCC[C@H](C)C=CC=C(C)CC(=O)OC(C)C` [euspeclibcmpd1162], the “Srxn1-GFP intensity median modified Z-score” value is 0.521.
Next, `C[C@H](Cn1cnc2c(=N)nc[nH]c21)OCP(=O)(O)O` [euspeclibcmpd1075]: -0.0246.
Turning to `COC(=O)N=c1[nH]c2ccc(Sc3ccccc3)cc2[nH]1` [euspeclibcmpd371], the “Srxn1-GFP intensity median modified Z-score” value was 2.82 (active).
Take `CCC(C)C1NC(=O)C(CCN)NC(=O)C(NC(=O)C(CCN)NC(=O)C(NC(=O)C(CCN)NC(=O)CCCCC(C)C)C(C)O)CCNC(=O)C(C(C)O)NC(=O)C(CCN)NC(=O)C(CCN)NC(=O)C(C(C)CC)NC1=O` (stereo not given) [euspeclibcmpd887]: the “Srxn1-GFP intensity median modified Z-score” value was 0.477.
Next, `CN1CCC(=C2c3ccccc3C=Cc3ccccc32)CC1` [euspeclibcmpd890]: 7.54 (active).
Next, `NC(C(=O)C(O)C(O)CO)C(O)O` (stereo not drawn) [euspeclibcmpd1661]: -0.409; `CC[C@H]1OC(=O)C(C)[C@@H](O[C@H]2C[C@@](C)(OC)[C@@H](O)[C@H](C)O2)[C@H](C)[C@@H](O[C@@H]2O[C@H](C)C[C@H](N(C)C)[C@H]2O)[C@](C)(O)C[C@@H](C)CN(C)[C@H](C)[C@@H](O)[C@]1(C)O` (stereo not given in full) [euspeclibcmpd690]: 1.41; `Cc1nc2ccccc2n1Cc1ccc(Cl)cc1` [euspeclibcmpd2199]: 5.5 (active).
Next, `COc1ccc(O)c(C(=O)/C=C/c2ccc(F)cc2)c1`: 1.36.
For the compound `COc1ccc(-c2oc3c(CC=C(C)C)c(O[C@@H]4O[C@H](CO)[C@@H](O)[C@H](O)[C@H]4O)cc(O)c3c(=O)c2O[C@@H]2O[C@@H](C)[C@H](O)[C@@H](O)[C@H]2O)cc1` [euspeclibcmpd2338], the “Srxn1-GFP intensity median modified Z-score” value was 0.366.
On to `CC=C(c1ccc(O)cc1)C(CC)c1ccc(O)cc1` (stereo not given) [euspeclibcmpd93], for which the “Srxn1-GFP intensity median modified Z-score” value is 0.179.
Next, `Cc1ccc2cccc(OC(=O)c3ccccc3)c2n1`: 1.25.
